Screening data (PubChem)
Pf apPOL inh: Pf-apPOL DNA polymerase inhibition | Recombinant Pf-apPOL, molecular beacon fluorescence, 1.5 h | inhibition, % at 10 µM | hit rate 0.25% among 210,000 | AID 1794808
mHTT-CaM PPI inh: mHTT-calmodulin interaction abrogation. AlphaScreen His-mHTT/GST-CaM binding, luminescence. inhibition, % at 15 µM. hit rate 3.6% among 190,000. P42858. AID 1671202
Numbers stand for hits; - = inactive; . = no result given; ! = a repeat was not active. Hits are enriched below; roughly 3.5% of the tested compounds scored in any of these assays. No stated cut-off is given here; in the data, active means inhibition above about 50%; inactive means the rest.

SMILES	Pf apPOL inh	mHTT-CaM PPI inh
O=C1NN(c2ccccc2)C(=O)C2C(c3ccccc3)C=CC(c3ccccc3)C12 (centres undefined)	-	-
CCc1ccccc1NC(=O)NCCC1CCN(S(=O)(=O)c2ccc(F)cc2)CC1	-	-
Cc1cc(C(F)(F)Cl)n2nc(-c3ccccc3)cc2n1	-	-
O=C(Cn1cnc([N+](=O)[O-])c1)Nc1cc(Oc2cccnc2)cc([N+](=O)[O-])c1	-	-
O=C1C2CC(Br)C(Br)CC2C(=O)N1CC1CCCO1 (centres undefined)	-	-
Oc1ccc(Cl)c(C(Nc2ccccn2)c2ccc3cccnc3c2O)c1 (centres undefined)	-	100
O=C(Nc1nnc(C2CCCCC2)s1)C1CCCCC1	-	-
O=C(COc1ccc(-c2cnc3ccccc3n2)cc1)N1CCCCCC1	-	-
O=C1C(Nc2ccc(O)cc2)=CC(=NS(=O)(=O)c2ccc(Cl)cc2)c2ccccc21	-	98
O=S(=O)(Nc1c(F)cccc1F)c1ccc(Cl)c(Cl)c1	-	.
NC1=NC(c2ccc(Cl)cc2)=CC(c2ccc(F)cc2)S1 (centres undefined)	.	67.5
COc1ccc(N2CC(c3nnc(NC(=O)COc4ccc(F)cc4)o3)CC2=O)cc1 (centres undefined)	-	-
COc1ccc(-c2cn3c4c(=O)n(C)c(=O)n(C)c4nc3n2CCc2ccccc2)cc1	-	-
Cc1csc2nc(CSc3nc4ccccc4o3)c(Cl)n12	-	-
NNC(=O)COc1ccc(Br)cc1Br	-	.
CCCCC(=O)NC(c1ccc(C)cc1)c1ccc2cccnc2c1O (centres undefined)	-	100
CNC(=O)c1cccnc1N1CCNC(c2ccccc2)C1 (centres undefined)	-	-
CCCN1CCN(c2ncc3c(n2)CCN(Cc2cccc(OC)c2)C3)CC1	-	-
N#Cc1c(C(F)(F)F)cc(-c2ccccc2)nc1NCCO	-	-
Cc1ccc(-c2csc(-c3cccn3CC(=O)NCc3cccnc3)n2)cc1	-	-
CN(CC(=O)N1N=C(c2cccs2)CC1c1ccccc1Cl)C(=O)C1CCC1 (centres undefined)	-	-
CCc1ccc(/C=C2\C(=O)Nc3ccc(Cl)cc32)cc1	-	-
CC(C)NC(=O)CC1CCN(S(=O)(=O)c2ccc(Cl)s2)CC1	-	-
COc1cccc2cc(C(=O)Nc3sc(-c4ccccc4)cc3C(N)=O)oc12	-	-
O=C(NCCCN1CCOCC1)C1CCN(S(=O)(=O)N2CCC3(CC2)OCCO3)CC1	-	-
SMILES	Pf apPOL inh	mHTT-CaM PPI inh
O=C(Nc1cccc2cccnc12)c1cccc([N+](=O)[O-])c1	-	-
CC(=Cc1ccccc1)C=C1SC(=S)N(C(Cc2ccccc2)C(=O)O)C1=O (centres undefined)	-	85.3
CC(C)NC(=O)C1CCc2sc(C(=O)N3CCCC3)cc2C1 (centres undefined)	-	-
CCNC(=O)C1Cc2ccc(OC)cc2N2CCN(Cc3ccc(F)cc3)CC12 (centres undefined)	-	-
Cc1ccccc1-n1nc2c(c1NC(=O)c1ccc(Cl)cc1)CSC2	-	71
Cc1ccc(C2=NN(C(=O)CN3CCOCC3)C(c3ccc(C)cc3)C2)cc1 (centres undefined)	-	62
Cc1ccnc(Nc2nc(CC(=O)NCCc3cccs3)cs2)c1	-	-
COc1ccc(C2Oc3c(OC)cccc3C3CC(c4cccs4)=NN32)cc1 (centres undefined)	-	50
CC(C)CCn1c(N2CCCC(C(=O)N3CCCC3)C2)nc2ccccc21 (centres undefined)	-	55
COc1cc(/C=C2\Sc3ccccc3C2=O)cc([N+](=O)[O-])c1O	-	81
COc1ccc(C2CC(=O)NC(Nc3nc(C)c4ccc(C)cc4n3)=N2)cc1 (centres undefined)	-	68.4
O=C(Oc1cccc2cccnc12)c1c(F)cccc1F	-	.
O=C1Cc2ccccc2C(c2cccc(Cl)c2Cl)N1 (centres undefined)	-	-
O=C(CSc1nc2ccccc2o1)NCc1cc(-c2ccc3c(c2)OCCO3)on1	-	-
O=Cc1cc(Cc2ccccc2)cc([N+](=O)[O-])c1O	-	100
CCCC(=O)Nc1nc2n(n1)C(c1ccccc1)C=C(c1ccccc1)N2 (centres undefined)	-	-
Cc1cc(C)c(S(=O)(=O)N2CCC3(CC2)NCCN=C3NC2CCCC2)c(C)c1	-	-
CC(C)CC(=O)NC(c1cccs1)c1ccc2cccnc2c1O (centres undefined)	-	100
CCc1cccc(Nc2c(-c3nc(C)no3)cnc3nc(C)ccc23)c1	-	68
O=C1NCCc2c1[nH]c1ccc(C#Cc3ccccc3)cc21	-	97
O=C(Nc1nccs1)c1ccc2c(c1)OCO2	-	-
Oc1ccc2nc(-c3ccccc3)[nH]c2c1	-	-
COc1cccc(NC(=O)c2ccc([N+](=O)[O-])c(C)c2)c1	-	-
O=C(Cc1cccc(F)c1)N1CCc2nc(-c3ccc(Cl)cc3)ncc2C1	-	-
CCOc1cccc(C2CC(c3cccc(OC)c3)=NC3(CCN(C)CC3)N2)c1O (centres undefined)	-	-
SMILES	Pf apPOL inh	mHTT-CaM PPI inh
C(=Nc1cc(-c2ccccc2)nn1-c1ccccc1)c1cccnc1	-	50
CC(=O)Nc1ccc(C(=O)N2CCc3cn(CC(C)C)c4cccc(c34)C2)cc1	-	72
O=C(c1ccncc1)N1CCc2c(nc3cc(-c4ccccc4Cl)[nH]n3c2=O)C1	-	-
O=C(C1COC2(CCCCC2)N1C(=O)c1cccc(Cl)c1)N1CCOCC1 (centres undefined)	-	-
COc1cc(C(Nc2cc(C)ccn2)c2ccc3cccnc3c2O)ccc1O (centres undefined)	-	100
O=C(c1ccoc1)N1CCC(Oc2cc(N3CCCCC3)ncn2)C1 (centres undefined)	-	-
O=S(=O)(Cc1nc(-c2cccc(Br)c2)no1)c1ccccc1	-	-
CC(C)c1noc(COC2CCN(C(=O)Cc3cccnc3)CC2)n1	-	-
CC(C)(C)CC(=O)N1CCC(CCOc2ccccc2)CC1	-	-
CCC(C)NC(=O)CSc1nc2n[nH]c(C)c2c(=N)n1-c1ccc(Br)cc1 (centres undefined)	-	75.0
Cc1cc(Nc2ccc(O)cc2)c2cc(Cl)ccc2n1	-	-
Cc1ccc(C2=N/C(=C\c3ccc(Br)cc3)C(=O)O2)cc1[N+](=O)[O-]	-	-
O=C(NCc1ccc(F)cc1)c1cn2c(n1)CCCC2	-	-
COC(=O)CNC(=O)NCCC1CCN(S(=O)(=O)c2ccc(C)cc2)CC1	-	-
COc1ccccc1NC(=O)CN1C(=O)C2C3c4ccccc4C(c4ccccc43)C2C1=O (centres undefined)	-	-
CC(C)(C)C(=O)NC(Nc1cccc2cccnc12)C(Cl)(Cl)Cl (centres undefined)	-	-
O=C(NC(Nc1cccc([N+](=O)[O-])c1)C(Cl)(Cl)Cl)c1cccnc1 (centres undefined)	-	-
OCCCNc1nc(-c2ccccc2Cl)c2cc(Br)ccc2n1	-	51
N#Cc1c(F)cccc1I	-	.
